# Data reported in PubChem BioAssay AID686978 (National Center for Advancing Translational Sciences (NCATS), 2013).
# About 64,000 (15%) of roughly 420,000 compounds were called active. Not shown: some 27% with an inconclusive outcome. Calls follow the shape of the dose curve; as a rule, active = well fitted inhibition curve with a large enough effect; inconclusive = small, poorly fitted or top-dose-only effect; inactive = flat fitted curve, though single readings scatter. These entries were drawn from the full list. Where a call stands in place of a potency, no number is given.
# Experiment: qHTS for Inhibitors of human tyrosyl-DNA phosphodiesterase 1 (TDP1): qHTS in cells in absence of CPT; also: nearly all actives have a fitted effect of over 55% in size
# Details: DT40 Tdp1-/- hTDP1 cells, no CPT, ATP luminescence, 48 h; activity change, negative = growth inhibition: at 46.2 µM (top of the series)
# Description: Human tyrosyl-DNA phosphodiesterase 1 (TDP1) is a novel repair gene, and we propose to use it as a new target for anticancer drug development. TDP1 is not an essential protein, but under treatment with topoisomerase I poison (camptothecin: CPT), TDP1 works as a critical factor for cell survival. To directly identify novel TDP1 inhibitors active in a cellular environment, we have knocked-out the Tdp1 gene in chicken DT40 cells (Tdp1-/-) and generated a complemented counterpart cells that contains a stable transfection of the human TDP1 gene (Tdp1-/-;hTDP1 cells). For the primary screen, Tdp1-/-;hTDP1 cells will be exposed to small molecules in the presence or absence of CPT, and their growth kinetics will be evaluated after 48 hours by measuring ATP activity. […] The hit compounds will then be evaluated in the presence or absence of CPT using Tdp1-/- cells. […] In tertiary assays, biochemical gel-based assays will be used to assess whether the hit compounds specifically target TDP1.
# To this end, we have screened this cell line against the MLSMR in two primary screens. In one screen we add CPT and in the other we screen in the absence of CPT; this AID represents the screen where CPT was absent.
# NIH Chemical Genomics Center [NCGC]
# NIH Molecular Libraries Probe Centers Network [MLPCN]
# Assay Submitter (PI): Yves Pommier, NCI
# DT40-hTDP1 cells without 20 nM Camptothecin (add 20 microL of DMSO in 1 L of cell culture medium) were dispensed at 400 cells/5microL/well in tissue culture treated 1536-well white wall/solid bottom assay plates (Greiner Bio-One North America, NC, U.S.A.) using a Multidrop Combi 8 channel dispenser (Thermo Fisher, Waltham, MA, USA). 23 nL compounds and controls were transferred using the pin tool (Kalypsys, San Diego, CA, USA) to the assay plates. The assay plates were then incubated at 37 masculineC for a minimum 48 hr. Three microL of Cell Titer Glo solution was added to the plates and incubated at RT in dark for 30 min. Luminescence was read using ViewLux (Perkin Elmer) with 1 sec exposure slow speed, high gain and 2x binning.
# Potency is read from the fitted curve at half-maximal effect.
row,Structure (SMILES),Potency
1,O=C(COC(=O)c1cncc(Br)c1)Nc1ccc(S(=O)(=O)N2CCOCC2)cc1,inactive
2,Cc1cccc(N(C(=O)Cn2nnc(-c3ccc(C)o3)n2)C(C(=O)NC2CCCC2)c2ccncc2)c1 (configuration not stated),inactive
3,CCOC(=O)N1CCN(C(=O)C2CCN(c3ncnc4c3sc3cccc(F)c34)CC2)CC1,5.8 µM (active)
4,O=c1c2c(nc3cc(-c4cccc(Cl)c4)[nH]n13)CCCC2,20.6 µM (active)
5,CC(=O)Nc1ccc2nc(NC(=O)CS(=O)(=O)c3ccc(F)cc3)sc2c1,inactive
6,COc1ccc(S(=O)(=O)Nc2ccc3cn[nH]c3c2)cc1[N+](=O)[O-],inactive
7,Cc1ccc(NC(=S)N2CCCC(c3ccccc3)=N2)cc1,inactive
8,O=C(Cn1cnc2ccccc2c1=O)NCC1COc2ccccc2O1 (configuration not stated),inactive
9,CSc1ccccc1NC(=O)c1cc(Cl)sc1Cl,inactive
10,O=S(=O)(c1cc(Cl)ccc1Cl)N1CCN(Cc2ccco2)CC1,inactive
11,CC(C)CC(N=C1NC(C)(C)Cc2ccccc21)C(=O)O (configuration not stated),inactive
12,COC(=O)CNC(=O)c1ccccc1[N+](=O)[O-],inactive
13,O=C(c1ccco1)N1CCN(C(=O)C2c3ccccc3Oc3ccccc32)CC1,inactive
14,Cc1ccc(-c2cc(-c3coc4ccccc4c3=O)c3c(n2)-c2cc(Cl)ccc2OC3)cc1,inactive
15,CCN1C(=O)/C(=C\N2CCN(c3cccc(Cl)c3)CC2)SC1=S,16.4 µM (active)
16,COc1cc(NS(=O)(=O)c2ccc(NC(=O)c3ccc([N+](=O)[O-])cc3)cc2)ncn1,inactive
17,COc1ccc(Oc2ncc3nc(C)c(=O)n(-c4ccccc4)c3n2)cc1,inactive
18,O=C(CCS(=O)(=O)c1cc(Br)cc2c1N(C(=O)C1CC1)CC2)Nc1ccc(Br)cc1F,inactive
19,COc1ccc(C(=O)COC(=O)c2ccc([N+](=O)[O-])s2)cc1OC,inactive
20,CN=C1SC(C(=O)O)CC(=O)N1C (configuration not stated),inactive
21,Cc1ccc(-c2csc(N3CCN(c4cc5c(cc4Cl)nc(-c4ccncc4)n5CCOCCO)CC3)n2)cc1,29.1 µM (active)
22,COc1ccc(/C=N/S(=O)(=O)c2ccccc2)cc1OC,inactive

row,Structure (SMILES),Potency
1,Cc1ccccc1CNC(=O)Cn1c(C)c2cnn(-c3ccccc3)c(=O)c2c1C,inactive
2,CC(C)c1ccc(NC(=S)NNc2ccc(Cl)c(C(=O)O)c2)cc1,inactive
3,Cc1ccccc1-c1nc2cc(NC(=O)c3cccc(OCCC(C)C)c3)ccc2o1,5.17 µM (active)
4,COc1cc(C(=O)N2CCOC23CCN(Cc2ccccc2)CC3)cc(OC)c1OC,inactive
5,O=C(Cc1ncc(C(F)(F)F)cc1Cl)Nc1cccc(Br)c1,inactive
6,CC1C(=O)N(Cc2cn(Cc3ccco3)nn2)CCS(=O)(=O)N1Cc1ccc(-c2cccc(CO)c2)cc1 (configuration not stated),9.2 µM (active)
7,COc1ccc(C(=O)NC2CC2)cc1OC1CCN(Cc2ccc(SC)cc2)CC1,inactive
8,O=C(CN1CCOCC1)Nc1c(Cl)cc(Cl)cc1Cl,inactive
9,O=C1/C(=C/c2ccc3c(c2)OCO3)CCC/C1=C\c1ccc2c(c1)OCO2,inactive
10,O=C(OCC(=O)N1CCN(C(=O)c2ccco2)CC1)c1c(Cl)cccc1Cl,inactive
11,CS(=O)(=O)N(CC(=O)N1CCCC1)Cc1ccccc1,inactive
12,O=C1[C@H]2[C@@H](c3ccc(F)cc3)N3C(=O)N(c4ccc(C(F)(F)F)cc4)C(=O)[C@@]3(Cc3ccccc3)[C@H]2C(=O)N1C1CCCCC1,11.6 µM (active)
13,O=C(CCC(=O)c1ccccc1)NCc1cccc(C(F)(F)F)c1,inactive
14,Cc1cc(=O)oc2c3c(cc(OCC(=O)N[C@H](C(=O)O)c4ccccc4)c12)OC(C)(C)CC3,inactive
15,O=C(Cn1nc(Cc2cccnc2)c2ccccc2c1=O)NCC1CCCO1 (configuration not stated),inactive
16,CC1CCCCN1CCCNc1ccc(C(CC(N)=O)NC(=O)c2ccccc2)cc1[N+](=O)[O-] (configuration not stated),inactive
17,CCc1ccccc1NC(=O)[C@@H]1CCC(=O)N1C1OC(=O)c2c1ccc(OC)c2OC (some centres not stated),inactive
18,CC(C)(C)C(=O)NCCCNc1ccc([N+](=O)[O-])cc1,inactive
19,C=CCn1cc(-c2cccc(C(F)(F)F)c2)cc(C#N)c1=O,inactive
20,CCOC(=O)N1CCN(CCC(=O)Nc2ccccc2)CC1,inactive
21,c1ccc(CCC2=NCCn3cccc32)cc1,inactive
22,COC(=O)c1cc(OC)c(OC)cc1NC(=O)C1CCCO1 (configuration not stated),inactive

row,Structure (SMILES),Potency
1,COc1cc(/C=N/NC(=O)Cc2ccccc2)cc(OC)c1OC,inactive
2,CC(C)(C)C(=O)Nc1ccc(-c2cn3cccnc3n2)cc1,inactive
3,Cc1cccc(C(=O)OCC(=O)NC(C)C2CC3CCC2C3)c1O (configuration not stated),16.4 µM (active)
4,COc1ccc(C(CCNCc2ccccc2F)c2ccc(F)cc2)cc1 (configuration not stated),13 µM (active)
5,CN1CCC2(CC1)CCN(S(=O)(=O)c1ccccc1)CC2,inactive
6,Cc1cc(C(=O)COC(=O)c2cccs2)c(C)n1-c1c(C)n(C)n(-c2ccccc2)c1=O,inactive
7,Cc1cnc(NC(=O)CSc2c(Cl)cccc2Cl)s1,13 µM (active)
8,COc1ccc(C(=O)COC(=O)CNC(=O)c2cccs2)cc1Br,inactive
9,Cc1ccc(OCC(=O)N/N=C/c2ccncc2)cc1,inactive
10,COc1ccccc1N1CCN(C(=O)Cn2nnc(-c3cccs3)n2)CC1,inactive
11,CCOC(=O)c1c(C2CC2)csc1NC(=O)CSCc1c(C)noc1C,inactive
12,CC(C)(C)c1ccc(C(=O)N2CCN(CCNC(=O)C(=O)Nc3ccc(F)cc3)CC2)cc1,10.3 µM (active)
13,CN(C(=O)CSc1nnc(-c2ccc(C(C)(C)C)cc2)n1C)C1CCS(=O)(=O)C1 (configuration not stated),inactive
14,CSCCC(NC(=O)c1ccco1)C(=O)Nc1cc(C)ccn1 (configuration not stated),inactive
15,CCC1(CC)NC(=O)N(CC(=O)OCC(=O)NC(=O)c2ccccc2)C1=O,inactive
16,O=C(CSc1ncccn1)N1CCCC1,inactive
17,COc1ccc(CCn2c(NCCCN3CCOCC3)nc3c2c(=O)[nH]c(=O)n3C)cc1,inactive
18,COCCCNC(=O)Cn1cc(C(=O)C2CC2)c2ccccc21,inactive
19,Clc1ccc(-c2cc(C3CCNCC3)[nH]n2)c(Cl)c1,20.6 µM (active)
20,CCS(=O)(=O)N1CCN(C(=O)c2cccs2)CC1,inactive
21,O=C(CCc1ccc(S(=O)(=O)NC2CCCCC2)cc1)NCc1ccccc1,inactive
22,COc1ccc(OCCCC(=O)NCCc2ccccc2)cc1,inactive

row,Structure (SMILES),Potency
1,Cc1cccc(NC(=O)N2CCCCCC2)c1C,inactive
2,CCOc1ccc(CN2CCN(Cc3ccc4cc(F)ccc4n3)CC2CCO)cc1 (configuration not stated),25.9 µM (active)
3,COc1ccccc1CNC(=O)CNC(=O)c1cn(-c2ccccc2OC)c(=O)c2ccccc12,inactive
4,COc1ccc(O)c(C(=O)c2cnc3onc(C(C)C)c3c2)c1,inactive
5,CCn1c(SCC(=O)Nc2ccc(S(=O)(=O)Nc3onc(C)c3C)cc2)nnc1-c1ccccc1,inactive
6,Cc1cc(C)cc(NC(=O)CSCc2cnn(-c3ccccc3)c2-n2cccc2)c1,10.3 µM (active)
7,CCOC(=O)C1(C)CCCN(C(=O)c2ccc(F)c(Cl)c2)C1 (configuration not stated),20.6 µM (active)
8,CC1(C(=O)O)CCCN(C(=O)/C=C/c2ccccc2)C1 (configuration not stated),inactive
9,O=C(CCC(=O)c1cccs1)NCc1ccccc1,inactive
10,C/C=C\C=C\C(=O)N1CC2(CC(c3cccc(NC(=O)/C(C)=C\C)c3)=NO2)C[C@H]1C(N)=O (some centres not stated),inactive
11,CC1(C)CC(=O)C2=C(C1)N=C1SCCC(=O)N1C2c1ccc(C(F)(F)F)cc1 (configuration not stated),inactive
12,COc1ccc(C(=O)NC(Cc2ccc(OC(=O)c3ccc(OC)cc3)cc2)C(=O)O)cc1 (configuration not stated),inactive
13,CC(=O)c1cc(C#N)c(SCC(=O)C(C)(C)C)nc1C,3.16 µM (active)
14,COc1ccccc1C(=O)OCC(=O)NCCNC(=O)COC(=O)c1ccccc1OC,inactive
15,O=C(NCCc1ccccc1)C(=O)NCC1OCCN1S(=O)(=O)c1cccs1 (configuration not stated),inactive
16,COc1ccccc1-c1cc2nc(C)c(CCC(=O)NC3CCCCC3)c(C)n2n1,inactive
17,CCCCOc1ccc(CN2C(=O)C(=O)c3cc(Br)cc(C)c32)cc1OC,1.16 µM (active)
18,O=C(CCSc1ccccc1)N1CCN(c2ccccc2F)CC1,inactive
19,CCSc1nnc(-c2cc3c(s2)-c2ccccc2CC3)o1,inactive
20,Cc1ccc(S(=O)(=O)N2CCOCC2)cc1C(=O)NC(=S)N(Cc1ccccc1)C(C)C,inactive
21,Cc1noc(C)c1S(=O)(=O)N(CC(=O)Nc1ccc2c(c1)OCCO2)c1ccc(C(C)C)cc1,14.6 µM (active)
22,CCOC(=O)c1ccc(-n2c(C)nc3c(cnn3-c3ccccc3C)c2=O)cc1,inactive

row,Structure (SMILES),Potency
1,Cc1cc(C)n(CC(=O)Nc2ccc([N+](=O)[O-])cc2)n1,inactive
2,O=c1cc(CO)oc(CN2CCC(Cc3ccccc3)CC2)c1O,inactive
3,COc1cccc(NC(=O)N2CCN(C(=O)c3nsc4ccccc34)CC2)c1,inactive
4,COc1ccc(N2CCN(Cc3nc4c(c(=O)[nH]c(=O)n4C)n3Cc3ccc(Cl)cc3)CC2)cc1,inactive
5,COc1ccccc1CNC(=O)C1CCN(c2nc3ccccc3o2)CC1,inactive
6,Fc1cccc(Cc2c(-c3cccc(Cl)c3)nc3ccc(Br)cn23)c1,14.6 µM (active)
7,O=C(c1ccc(Br)o1)N1CCN(CCOc2ccccc2)CC1,inactive
8,O=C(C1=C(O)C(=O)N(Cc2ccccc2)C1c1cccnc1)c1ccco1 (configuration not stated),inactive
9,Cc1cc(C)cc(C(=O)OCC(=O)NCCNC(=O)COC(=O)c2cc(C)cc(C)c2)c1,inactive
10,O=C(O)Cc1sc(-c2ccccc2)nc1-c1cccs1,inactive
11,O=C(CSc1ncn[nH]1)Nc1nc2c(F)c(F)c(F)cc2s1,inactive
12,CCC(C)N(C(=O)COC(=O)c1nc(Cl)ccc1Cl)C1CCS(=O)(=O)C1 (configuration not stated),inactive
13,COc1ccc(OC)c(/C(C)=N\NC(=O)c2cc3cc(Cl)ccc3n2C)c1,4.61 µM (active)
14,COc1cc(NC(=O)CCn2nc(C)cc2C)cc(OC)c1OC,inactive
15,CCc1ccc(-c2nnn(Cc3nc4ccccc4s3)n2)cc1,inactive
16,Cc1ccc(S(=O)(=O)N2CCN(C(=O)c3cc(S(=O)(=O)N4CCOCC4)ccc3F)CC2)cc1,inactive
17,COCCCNC(=O)CCc1nc2cccnc2n1Cc1ccc(OC)cc1,inactive
18,O=C(CSc1nnc(-c2ccco2)o1)NCC(=O)c1ccccc1,inactive
19,COc1ccc(N2C(=O)CCC(C(=O)N(C)C3CCCCC3)C2c2ccc(OC)c(OC)c2)cc1 (configuration not stated),inactive
